This is one part of a sample in which hits are shown more often than they occur.
Shiga inhibitor – inhibitors of Shiga toxin in Vero cells; Vero cells, Shiga toxin protein synthesis inhibition reporter; actives 9.2% (n = 290,000); inhibition, % at 38.7 µM; AID 2315; in the data active means inhibition mostly above about 28%, no sharp cut-off; inactive means mostly below about 43%; further: 0% is about no effect
Sm TGR block – blocks Schistosoma mansoni thioredoxin glutathione reductase; actives 3% (n = 360,000); Potency, µM (series often up to 114 µM), for inactives: at the highest dose activity change, negative = inhibition, usual class: inhibitors; purified TGR, DTNB reduction, TNB absorbance 405 nm; Q962Y6; further: potency means the concentration at half of the fitted maximal effect; on the % scale 0 is the no-effect control and ±100 the full control effect; nearly all actives have a fitted effect of over 60% in size
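Kinetic colorimetric format: TGR-catalysed, NADPH-driven DTNB reduction monitored via TNB absorbance. Enzyme dispensed at 20 nM; compound exposure 15 min at room temperature before reaction start.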
Giardia FBPA inh – inhibitors of Giardia lamblia fructose-1,6-bisphosphate aldolase | A8B2U2 | purified Giardia FBPA | Potency, µM (top dose mostly 59.6 µM), inactives show at the highest dose activity, negative = inhibition, usual class: inhibitors | actives 0.71% (n = 290,000); further: potency means the concentration at half of the fitted maximal effect; on the % scale 0 is the no-effect control and ±100 the full control effect; nearly all actives have a fitted effect of over 55% in size
Target sequence (A8B2U2 whole entry, looked up): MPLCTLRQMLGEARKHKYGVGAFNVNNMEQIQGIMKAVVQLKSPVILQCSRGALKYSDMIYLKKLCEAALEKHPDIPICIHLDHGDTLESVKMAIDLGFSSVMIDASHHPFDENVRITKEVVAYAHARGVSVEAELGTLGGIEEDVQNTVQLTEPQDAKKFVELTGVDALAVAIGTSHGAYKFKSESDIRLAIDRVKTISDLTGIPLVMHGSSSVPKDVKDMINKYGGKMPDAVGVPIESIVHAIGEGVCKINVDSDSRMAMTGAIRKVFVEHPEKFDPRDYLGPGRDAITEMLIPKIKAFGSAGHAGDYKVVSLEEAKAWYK
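40 nM FBPA preincubated 10 min at RT with compound (up to 57.5 uM final), then substrate plus GAPDH/TPI/NAD/arsenate coupling and diaphorase/resazurin added. Fluorescence read after 20 min at RT, 525/598 nm.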
Tb PYK inh – inhibitors of Trypanosoma brucei pyruvate kinase; Q57TT1; TbPYK enzyme, Kinase-Glo Plus ATP luminescence, 45 min; Potency, µM (highest dose often 76.8 µM), for the others: at the top dose activity, negative = inhibition, hits mostly inhibitors; actives 0.12% (n = 410,000); AID 624173; further: potency means the concentration at half of the fitted maximal effect; on the % scale 0 is the no-effect control and ±100 the full control effect; nearly all actives have a fitted effect of over 50% in size
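Activity of T. brucei pyruvate kinase was followed by Kinase-Glo Plus luminescence after the enzyme reacted 45 min at room temperature with 130 uM ADP (final) and substrate. Test compounds were added before ADP at multiple concentrations.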
LmPK inhibitor – inhibitors of Leishmania mexicana pyruvate kinase; Q27686; purified LmPK, Kinase-Glo ATP luminescence, 1 h; Potency, µM (doses to about 57.5 µM), without a hit: at the highest dose activity change, negative = inhibition, usual class: inhibitors; actives 0.37% (n = 290,000); further: potency means the concentration at half of the fitted maximal effect; on the % scale 0 is the no-effect control and ±100 the full control effect
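In 50 mM imidazole pH 7.2 with 7 mM MgCl2, LmPK (0.1 nM) turned over PEP (0.5 mM) and ADP (0.1 mM) for 1 h at room temperature. Luciferase read-out of ATP.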
CHX counter – affects cycloheximide protein synthesis inhibition readout, counter-screen; cell reporter, cycloheximide protein synthesis inhibition counterscreen; max response, %; actives 12% (n = 300,000); in the data active means max response mostly above about 13%, no sharp cut-off; inactive means mostly below about 14%; further: read at 38.3 µM for the half of the compounds with a filed dose; 0% is about no effect
* hit, by the source's call; u = inconclusive; x = no result given; + = active, no number; [ ] = remark or other dose. Unless noted, the call rests on the fitted dose curve; in most records, active means well fitted curve in the direction sought with a large enough effect; inconclusive means small, poorly fitted or top-dose-only effect, or another doubt; inactive means no such curve, though single readings can be large; an effect the other way counts as inactive or inconclusive.

SMILES | Shiga inhibitor | Sm TGR block | Giardia FBPA inh | Tb PYK inh | LmPK inhibitor | CHX counter
O=C(Nc1cccc(S(=O)(=O)NC2=NCCC2)c1)c1cc(-c2ccco2)nc2ccccc12 | -1 | 18µM* | -29% | -4% | 0% | 1
CCOCCCNC(=O)Cn1ncc2c([nH]c3ccccc32)c1=O | x | 7% | x | -2% | x | x
Sc1oc(-c2ccccc2)cc1C=Nc1ccccc1 | 86 | -37% | 10% | -10% | -11% | 30*
CC(C)[C@H](NC(=O)c1ccco1)C(=O)OCC(=O)c1ccc2c(c1)NC(=O)CO2 | -1 | -8% | 2% | -1% | 1% | 1
Cc1nc(N=Nc2cc(S(=O)(=O)O)c3cc([N+](=O)[O-])cc(S(=O)(=O)O)c3c2)c(COP(=O)(O)O)c(C=O)c1O | x | x | 18% | x | x | x
CC(=O)C1=C(O)C(=O)N(c2cccc(Br)c2)C1c1ccccc1Cl (stereo not drawn) | -2 | -13% | -7% | 6% | -4% | -2
O=C(N/N=C/c1ccc(Cl)cc1Cl)Nc1ccccc1 | 28 | 9% | 2% | -2% | 1% | 9.2*
O=[N+]([O-])c1ccccc1/C=N/N1CCN(c2ccc(Cl)cc2)CC1 | 13 | -2% | -5% | -9% | 5% | 0
CCN(CC)c1ccc(C(=O)OCC(=O)N2CCCC2)cc1 | 59* | 0% | 1% | 4% | -1% | 29*
COc1ccc(CN2CCC(n3nccc3NC(=O)CCOc3ccccc3)CC2)cc1C | -12 | -4% | -1% | 8% | -2% | 0
COc1ccc(-n2c(-c3cnccn3)n[nH]c2=S)cc1 | -1 | 0% | u | u | -3% | -3
CCOC(=O)Nc1ccc2c(COC(=O)CNS(=O)(=O)c3cccc(Br)c3)cc(=O)oc2c1 | -3 | 4% | -2% | 10% | -1% | -1
CNc1ncnc2c1ncn2[C@@H]1O[C@H](CO)[C@H](O)[C@H]1O | x | x | -3% | x | x | x
O=C(Nc1cccc(C(F)(F)F)c1)c1scc2c1OCCO2 | 36 | 3% | 1% | 4% | -9% | 38*
c1ccc(C[C@H]2CNCCN2CC2(c3ccccc3)CC2)cc1 | x | 45µM* | x | 4% | x | x
CNc1nnc(-c2ccncc2)s1 | -4 | 4% | 0% | -9% | 4% | -5
COC(=O)C(O)(c1ccc(NC(=S)NC(=O)c2ccccc2)cc1)C(F)(F)F (stereo not drawn) | -2 | 28µM* | -23% | -2% | 1% | 14
COC(=O)C1CCN(C(=O)COC(=O)c2ccc(OC)c(S(=O)(=O)N3CCCc4ccccc43)c2)CC1 | 55* | 12% | -1% | 5% | -9% | 32*
COc1ccc(Nc2c3c(nc4ccccc24)CCC3)cc1 | -5 | 16% | -2% | 5% | 0% | -3
CCc1ccc(NC(=O)c2cc(-c3ccc(F)cc3)on2)cc1 | 31 | 2% | 0% | 1% | 8% | 3
O=C(NCCCN1CCOCC1)c1ccc2nc(Cc3ccccc3F)oc2c1 | 23 | 0% | x | 3% | -4% | 22*
CN(C=C1C(=O)CC(C)(C)CC1=O)CCN1CCNCC1 | -17 | 22µM* | -2% | -18% | 4% | -2
O=C(CNC(=O)[C@@H]1Cc2ccccc2CN1)Nc1ccc2c(c1)OCCO2 | 60* | -1% | -27% | 0% | 2% | 37*
C=CCn1c(NCc2ccc(N(C)C)cc2)nc2ccccc21 | + | -17% | -5% | 0% | 1% | 33*
CCCc1ccc(-c2ccc(F)c(N)c2)nc1 | -1 | -5% | -2% | -2% | 16µM* | -3
SMILES | Shiga inhibitor | Sm TGR block | Giardia FBPA inh | Tb PYK inh | LmPK inhibitor | CHX counter
COc1cc2cc(CNc3ccccc3)c(=O)n(CC(=O)Nc3ccccc3)c2cc1OC | x | -17% | x | 0% | x | x
Cc1cc(C)cc(N(CC(=O)NCc2ccco2)C(=O)CCC(=O)Nc2ccccn2)c1 | 8 | u | 12% | -7% | 0% | 12
CCN(C(=O)CSc1ncccn1)c1c(N)n(Cc2ccccc2)c(=O)[nH]c1=O | x | -3% | x | 1% | x | x
CCS(=O)(=O)c1ccc2oc(Nc3cccc(OC)c3)nc2c1 | 41 | -1% | -19% | -27% | -11% | 20*
CCOc1cccc(C(=O)N(Cc2ccc(C)o2)C2CCS(=O)(=O)C2)c1 (stereo not drawn) | x | -1% | x | -3% | x | x
C=CCn1c(=NC(=O)C2CCCCC2)sc2cc(NC(C)=O)ccc21 | 13 | 1% | 1% | 3% | 0% | -2
O=[N+]([O-])c1ccccc1/C=C/C=N/N1CCCCC1 | 63* | -5% | -7% | 0% | -9% | 66*
CN(c1ccccc1C(=O)Nc1ccccc1C(=O)NCc1ccco1)S(C)(=O)=O | 1 | u | -3% | -7% | -2% | 8
Cc1ccc(-n2ncc3c(Nc4ccc(Oc5ccccc5)cc4)ncnc32)cc1 | x | 6% | x | 1% | x | x
Clc1ccc(OCc2cn3cccnc3n2)c2ncccc12 | 101* | -6% | -5% | 6% | -1% | 35*
CCc1ccc(NC(=O)CN2C(=O)CC(c3ccccc3)Sc3ccccc32)cc1 (stereo not drawn) | x | -10% | x | -9% | x | x
COC(=O)C/C=C/C(C)C(OC)c1ccccc1Br (stereo not drawn) | x | x | 0%[12.9 µM] | x | x | x
Cc1ccc(C(=O)OCC(=O)Nc2ccc3c(c2)OCO3)c(O)c1 | x | 0% | x | 0% | x | x
Cc1nn(C(C)C(=O)NC(C)CCc2ccccc2)c(=O)c2cc3occc3n12 (stereo not drawn) | 1 | -8% | -4% | -1% | 0% | -5
O=C(CCn1cccn1)Nc1ccc2c(c1)OCCO2 | 92* | 16% | x | -6% | -8% | 57*
CSC(=CC(=O)c1ccc(F)cc1)SC | 18 | u | -9% | -1% | -11% | 26*
CCCCC(=O)OCc1nc(N)nc(Nc2ccccc2C)n1 | + | -10% | 2% | -4% | 1% | 58*
Cc1ccc(-n2sc3ccccc3c2=O)cc1 | 31 | u | u | 7.9µM* | 20µM* | 18*
Cc1ccc(CN2CCC(CNc3ncnc4onc(-c5ccc(F)cc5)c34)CC2)cc1 | x | 5% | x | 5% | x | x
Cc1ccc(OCC(=O)N(Cc2ccccc2)c2ccccn2)cc1 | 3 | -5% | -8% | -18% | -3% | 32*
CN(C)/N=C/C=C1\CCC/C(=C/c2cccs2)C1=O | 82* | -28% | 1% | 0% | -1% | 61*
CCCCOc1ccc(Cn2c(=O)oc3ccc(C)cc32)cc1 | x | 8% | x | 0% | x | x
O=C1CC=C2C3CC4N(CCC45c4cc(O)c(O)cc4N1C25)CC3=CCBr (stereo not drawn) | x | x | x | 2.8µM* | x | x
Oc1ccc2ccccc2c1CN1CC=C(c2ccccc2)CC1 | -3 | 22µM* | -1% | -5% | 5% | -2
Cc1ccc(-c2csc(NC(=O)CCNC(=O)c3ccco3)n2)cc1 | 43* | -1% | -1% | 0% | 1% | 20*
CC(C)(C)c1cc(NS(=O)(=O)c2ccc(Br)s2)no1 | -6 | -2% | 4% | -9% | -2% | 11
COc1ccc(/C(C)=N/NC(=O)CNC(=O)/C=C\c2ccccc2OC)c(OC)c1 | 31* | -17% | 1% | 12% | 0% | 14*
